Data published in the antibiotic and cytotoxicity screens of Wong et al. (2023).
Among all 39,000 compounds or so, about 3,300 (8.5%) were called active. Only a selection was taken, and actives are over-represented in it overall.

What follows are compounds tested on HepG2 (assay: cytotoxicity call (relative viability < 0.9)). Settings: 10 µM.
For `CCCNC(=O)N1C[C@]2(CN(C2)S(=O)(=O)c2ccccc2)c2c(n(c3cc(ccc23)OC)C)[C@@H]1CO`, the cytotoxicity call was “inactive”.
For `C[C@H]1CN([C@@H](C)CO)C(=O)c2cc(NC(=O)Nc3ccc(C(F)(F)F)cc3)ccc2O[C@H]1CN(C)S(=O)(=O)c1ccc(F)cc1`, the cytotoxicity call was “active”.
In the case of `COc1ccc(S(=O)(=O)N(C)C[C@@H]2Oc3ccc(NS(=O)(=O)c4ccccc4)cc3CC(=O)N([C@H](C)CO)C[C@H]2C)cc1`, the cytotoxicity call is reported as “inactive”.
With `CC1OC(n2cc(F)c(=O)[nH]c2=O)C(O)C1O` (stereo unspecified) the cytotoxicity call was “inactive”.
For `C[C@H]1CN([C@@H](C)CO)C(=O)c2cccc(NC(=O)c3ccc(-c4nccs4)cc3)c2O[C@H]1CN(C)S(=O)(=O)c1ccc(Cl)cc1`, the cytotoxicity call was “inactive”.
For `COc1ccc(C(=O)Nc2ccc(CN3C(=O)[C@]4(O[C@H](CCO)[C@@H]([Si](C)(C)F)[C@@H]4C)c4ccccc43)cc2)cc1`, the cytotoxicity call was “inactive”.
`CN(C(=O)CN(CCO)CC(=O)N(C)C(C)(C)Cc1ccccc1)C(C)(C)Cc1ccccc1` was tested, and the cytotoxicity call was “active”.
`Cc1noc(C)c1S(=O)(=O)N(C)C[C@H]1Oc2ccc(NC(=O)NC3CCCCC3)cc2CC(=O)N([C@H](C)CO)C[C@H]1C` was tested, and the cytotoxicity call was “inactive”.
For `OCCn1cncn1`, the cytotoxicity call was “inactive”.
In the case of `C[C@@H]1CCCCO[C@@H](CN(C)C(=O)c2ccccc2)[C@@H](C)CN([C@@H](C)CO)C(=O)c2cc(NS(=O)(=O)c3ccc(Cl)cc3)ccc2O1`, the cytotoxicity call is reported as “inactive”.
With `Cc1ccc(S(=O)(=O)Nc2ccc3c(c2)C(=O)N([C@H](C)CO)C[C@H](C)[C@@H](CN(C)CC2CCCCC2)OCCCC[C@@H](C)O3)cc1` the cytotoxicity call was “inactive”.
`CC(C)NC(=O)Nc1ccc2c(c1)C(=O)N([C@H](C)CO)C[C@@H](C)[C@H](CN(C)S(=O)(=O)c1cccs1)O2` was tested, and the cytotoxicity call was “inactive”.
For `Cc1noc(C)c1NC(=O)Nc1ccc2c(c1)C(=O)N([C@H](C)CO)C[C@H](C)[C@@H](CN(C)C(=O)Nc1c(C)noc1C)OCCCC[C@H](C)O2`, the cytotoxicity call was “inactive”.
`C[C@@H]1CN([C@@H](C)CO)C(=O)Cc2cc(NC(=O)C3CCCCC3)ccc2O[C@H]1CN(C)Cc1ccc(-c2ccccc2)cc1` was tested, and the cytotoxicity call was “inactive”.
In the case of `O=C1c2ccccc2[C@@]2(Cc3ccccc3N(CC(F)(F)F)C2=O)[C@H](c2ccc(CO)cc2)N1C1CCCCC1`, the cytotoxicity call is reported as “inactive”.
`O=c1ccc(-c2ccncc2)n[nH]1` was tested, and the cytotoxicity call was “inactive”.
`C[C@H]1CCCCO[C@@H](CN(C)Cc2ccc(C(F)(F)F)cc2)[C@@H](C)CN([C@@H](C)CO)C(=O)c2cc(NC(=O)Cc3ccccc3)ccc2O1` was tested, and the cytotoxicity call was “inactive”.
In the case of `COc1ccc(CN(C)C[C@@H]2Oc3ccc(NC(=O)Cn4cnnn4)cc3CC(=O)N([C@H](C)CO)C[C@H]2C)cc1`, the cytotoxicity call is reported as “inactive”.
With `C[C@@H]1CCCCO[C@H](CN(C)Cc2ccc(C(F)(F)F)cc2)[C@H](C)CN([C@H](C)CO)C(=O)c2cc(NC(=O)Nc3ccc(C(F)(F)F)cc3)ccc2O1` the cytotoxicity call was “active”.
For `COc1ccc(NC(=O)Nc2ccc3c(c2)C(=O)N([C@@H](C)CO)C[C@H](C)[C@H](CN(C)Cc2ccc(Cl)c(Cl)c2)O3)cc1`, the cytotoxicity call was “active”.
For `COCC#Cc1ccc2c(c1)O[C@@H](CN(C)S(=O)(=O)c1ccc(C)cc1)[C@H](C)CN([C@@H](C)CO)S2(=O)=O`, the cytotoxicity call was “inactive”.
In the case of `O=C(C[C@H]1CC=CCC[C@H](Cc2ccc(F)cc2)C(=O)OC[C@H](Cc2ccccc2)NC1=O)NCCO`, the cytotoxicity call is reported as “inactive”.
`C[C@@H](O)C#Cc1ccc2c(c1)O[C@H](CN(C)C(=O)c1ccncc1)[C@@H](C)CN([C@@H](C)CO)S2(=O)=O` was tested, and the cytotoxicity call was “inactive”.
For `CCNC(=O)c1cc2c(c(-c3cccc(-c4cccc(F)c4)c3)n1)[C@H](CCO)N([S@@](=O)C(C)(C)C)C2`, the cytotoxicity call was “active”.
In the case of `COc1ccc(NC(=O)Nc2ccc3c(c2)C(=O)N([C@H](C)CO)C[C@@H](C)[C@@H](CN(C)Cc2ccncc2)OCCCC[C@@H](C)O3)cc1`, the cytotoxicity call is reported as “inactive”.
`C[C@@H]1CCCCO[C@@H](CN(C)Cc2ccc(C(F)(F)F)cc2)[C@H](C)CN([C@H](C)CO)C(=O)c2cc(NC(=O)Nc3ccc4c(c3)OCO4)ccc2O1` was tested, and the cytotoxicity call was “active”.
`O=C(Cc1ccncc1)NCC[C@@H]1CC[C@H](NC(=O)C2CCOCC2)[C@H](CO)O1` was tested, and the cytotoxicity call was “inactive”.
In the case of `CN1CCN(C(=O)C[C@H]2CC[C@@H]3[C@H](COC[C@@H](O)CN3S(=O)(=O)c3cccc(Cl)c3)O2)CC1`, the cytotoxicity call is reported as “inactive”.
With `C[C@H](CO)N1C[C@H](C)[C@@H](CN(C)CC2CC2)Oc2ccc(NS(=O)(=O)c3cccs3)cc2CC1=O` the cytotoxicity call was “inactive”.
In the case of `C[C@@H]1CCCCO[C@H](CN(C)S(=O)(=O)c2ccc(Cl)cc2)[C@H](C)CN([C@@H](C)CO)C(=O)c2cc(NC(=O)Nc3ccc(F)cc3)ccc2O1`, the cytotoxicity call is reported as “inactive”.
For `Cc1ccc2c(c1)/C(=C/c1ccncc1)c1cc3ccccc3nc1-2`, the cytotoxicity call was “active”.
In the case of `Cc1ccccc1-c1ccc2c(c1)O[C@H](CN(C)C(=O)Nc1ccc(C(F)(F)F)cc1)[C@H](C)CN([C@H](C)CO)S2(=O)=O`, the cytotoxicity call is reported as “inactive”.
With `C=CCNC(=O)[C@H]1[C@@H]2C(=O)O[C@@H](c3ccccc3)[C@@H](c3ccccc3)N2[C@@H](c2ccccc2OCCO)[C@]12C(=O)Nc1ccc(C#CC3=CCCCC3)cc12` the cytotoxicity call was “inactive”.
In the case of `CC(C)NC(=O)Nc1ccc2c(c1)C(=O)N([C@H](C)CO)C[C@@H](C)[C@H](CN(C)C(=O)Nc1cccc3ccccc13)OCCCC[C@H](C)O2`, the cytotoxicity call is reported as “inactive”.
For `CCCNC(=O)N1C[C@H](C)[C@H](OC)CN(C)C(=O)c2ccc(NS(=O)(=O)CC(F)(F)F)cc2OC[C@@H]1C`, the cytotoxicity call was “inactive”.
In the case of `COCC(=O)Nc1ccc2c(c1)C(=O)N(C)[C@H]1CC[C@@H](CC(=O)N3CCc4ccccc4C3)O[C@@H]1CO2`, the cytotoxicity call is reported as “inactive”.
With `CN(C)CCCNC(=O)C[C@@H]1CC[C@@H]2[C@H](COc3ccc(NC(=O)c4ccc5c(c4)OCO5)cc3C(=O)N2C)O1` the cytotoxicity call was “inactive”.
For `C[C@H]1CCCCO[C@H](CN(C)C(=O)C2CCCCC2)[C@@H](C)CN([C@@H](C)CO)C(=O)c2cc(NC(=O)Nc3ccccc3)ccc2O1`, the cytotoxicity call was “inactive”.
For `C[C@@H]1CCCCO[C@@H](CN(C)C(=O)Nc2cccc3ccccc23)[C@H](C)CN([C@H](C)CO)C(=O)c2cc(NS(=O)(=O)c3ccc(F)cc3)ccc2O1`, the cytotoxicity call was “active”.
